Measurements taken from PubChem BioAssay (NCATS).
Where “and” joins values, the source holds several entries; their conditions need not be identical. Equal entries are not always repeated. Results filed as inconclusive are left out. Calls of active or inactive are those of the source. Unless noted, calls come from the whole dose curve; as a rule, active = well fitted curve in the direction sought with a large enough effect; inconclusive = small, poorly fitted or top-dose-only effect, or another doubt; inactive = no such curve, though single readings can be large; an effect the other way counts as inactive or inconclusive.

Tests used:
[1] = biological target: Cytochrome P450 3A4 (Homo sapiens) (UniProt P08684); experiment: qHTS Assay for Inhibitors and Substrates of Cytochrome P450 3A4 (AID 884); conditions: recombinant CYP3A4, Luciferin-PPXE luminescence; series mostly up to 57.1 µM; note: nearly all actives have a fitted effect of over 50% in size; note: potency is the fitted concentration of half-maximal effect
Procedure, shortened: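 20 nM human CYP3A4 with 25 uM Luciferin-PPXE (at KM) in 200 mM KPO4, preincubated 10 min with compound; NADPH regeneration started a 60 min RT reaction. Luciferin detected by luminescence, normalized to 57 uM ketoconazole as full inhibition.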

[2] = MultiTox-Fluor Cytotoxicity Assay - LYMP1-001 - Live Cells (AID 947); conditions: LYMP1-001 lymphoblastoid cells, live-cell protease fluorescence viability; series mostly up to 92.2 µM;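 note: 0% = DMSO only and full inhibition = tetraoctylammonium bromide control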
[3] = MultiTox-Fluor Cytotoxicity Assay - LYMP1-002 - Dead Cells (AID 960); conditions: LYMP1-002 lymphoblastoid cells, dead-cell protease fluorescence; series mostly up to 46.1 µM;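 note: 0% = DMSO and 100% = tetraoctylammonium bromide; nearly all actives have a fitted effect of over 60% in size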
Procedure, shortened: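 Human lymphoblastoid cells (LYMP1-002), 2500/well in complete medium, were exposed to compounds for 16 hr at 37 C. Dead-cell protease activity was read as bis-AAF-R110 fluorescence (Ex/Em 485/520), normalized to DMSO and 15 uM tetraoctylammonium bromide; AC50 from Hill fits.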

[4] = biological target: Peroxisome proliferator-activated receptor gamma (Homo sapiens) (UniProt P37231); experiment: qHTS assay for small molecule agonists of peroxisome proliferator-activated receptor gamma signaling (AID 588536; active = well fitted curve in the direction sought with a large enough effect in the signal ratio, with a control signal flat, not every such curve was filed as active; the % refers to the signal ratio;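 note: 0% = DMSO basal wells and 100% = rosiglitazone at 2 µM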); conditions: HEK293 PPARg-UAS-bla, beta-lactamase ratio, 16 h, percent of rosiglitazone response, DMSO as zero; series mostly up to 76.7 µM
Procedure, shortened: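 Ratiometric blue/green fluorescence (405 nm excitation; 460 and 530 nm emission) from CCF4-loaded HEK293 reporter cells serves as signal. Exposure to test compounds lasts 16 h at 37 C in medium containing 1% charcoal/dextran-treated serum.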

[5] = biological target: Vitamin D3 receptor (Homo sapiens) (UniProt P11473); experiment: qHTS assay for small molecule antagonists of vitamin D receptor signaling (AID 588541; calls by dose curve;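 note: receptor activated by calcitriol during compound treatment; % is set by controls: 0 for no effect and ±100 for the full control effect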); conditions: HEK293T VDR-UAS-bla, beta-lactamase ratio, antagonist mode; series mostly up to 76.7 µM
Procedure, shortened: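 Antagonist-mode beta-lactamase reporter assay: HEK293T VDR-UAS-bla cells were exposed to titrated compound alongside 1-alpha,25-dihydroxyvitamin D3 at 3 nM final for 16 h. Values were normalized to the 50 nM agonist control and DMSO basal, with IC50 and efficacy from Hill equation fits.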

[6] = biological target: Vitamin D3 receptor (Homo sapiens) (UniProt P11473); experiment: qHTS assay for small molecule agonists of vitamin D receptor signaling (AID 588543; calls by dose curve;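 note: 0% = DMSO basal and 100% = reference agonist control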); conditions: HEK293T VDR-UAS-bla, beta-lactamase ratio, 16 h; series mostly up to 76.8 µM
Procedure, shortened: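 Measured: β-lactamase reporter activity (CCF4, 405 nm excitation, 460/530 nm emission) in HEK293T VDR-UAS-bla cells after 16 h compound exposure at 37 °C. Normalization against 50 nM 1α,25-dihydroxyvitamin D3 and DMSO; Hill-fit EC50.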

[7] = qHTS assay for small molecule agonists of retinoid X receptor alpha signaling (AID 588544); conditions: HEK293T RXRa-UAS-bla, beta-lactamase reporter, 18 h; 530 nm emission
[8] = biological target: Thyroid hormone receptor beta (Homo sapiens) (UniProt P10828); experiment: qHTS assay for small molecule antagonists of thyroid hormone receptor beta signaling (AID 588547; active = well fitted inhibition curve with a large enough effect in the signal ratio, with a control signal flat, not every such curve was filed as active; the % refers to the signal ratio;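 note: cells stimulated with 0.4 nM T3 agonist during compound exposure; % is set by controls: 0 for no effect and ±100 for the full control effect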); conditions: TR-UAS-bla HEK293, beta-lactamase ratio, antagonist mode, 18 h
Procedure, shortened: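 Inhibition of T3-driven (0.4nM final) beta-lactamase reporter activity was measured over 0.59 nM to 92 uM compound after 18 h at 37 C. The cells were GripTite HEK293 TR-UAS-bla in charcoal/dextran-stripped serum, with CCF4 ratio read-out and IC50 from Hill fits.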

[9] = qHTS assay for small molecule disruptors of the mitochondrial membrane potential - 1 hr assay (AID 651754; calls by dose curve; note: % is set by controls: 0 for no effect and ±100 for the full control effect; nearly all actives have a fitted effect of over 35% in size); conditions: series mostly up to 92.2 µM
Procedure, shortened: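 HepG2 cells, attached overnight at 37C, were exposed to compound or DMSO vehicle for 1 hr at 37C, 5% CO2, then stained with Mito-MPS dye for 30 min. Red aggregate versus green monomer fluorescence reports membrane potential.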

[10] = qHTS assay for small molecule disruptors of the mitochondrial membrane potential - 5 hr assay (AID 651755; calls by dose curve; note: % is set by controls: 0 for no effect and ±100 for the full control effect; nearly all actives have a fitted effect of over 40% in size); conditions: JC-1-type ratio dye; series mostly up to 92.2 µM
Procedure, shortened: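 HepG2, 2,000 cells/well, overnight attach; cpd or DMSO 5 hr, 37C/5% CO2; Mito-MPS 30 min 37C; fluor 490/535 + 540/590 nm.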

[11] = biological target: Tumor necrosis factor (Homo sapiens) (UniProt P01375); experiment: qHTS assay to identify small molecules that stimulate Tumor Necrosis Factor-alpha (TNF-alpha) secretion (AID 651757; active = well fitted curve in the direction sought with a large enough effect in the signal ratio; the % refers to the signal ratio; note: 0% is about no effect); conditions: Human cells, HTRF 665/615 ratio; series mostly up to 92.2 µM
Procedure, shortened: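 THP-1 cells were exposed to compounds for 17 hrs at 37 C, after which secreted TNF-alpha was measured by homogeneous HTRF (TR-FRET) using cryptate- and XL665-labeled anti-TNF-alpha antibodies, read after 3 hr at room temperature.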

[12] = qHTS assay for environmental chemicals that activate the Aryl hydrocarbon Receptor (AhR) signaling pathway (AID 651777); conditions: 1A2-DRE human hepatoma cells, luciferase, 24 h; activation: stronger effect = higher value; note: % of control where 0% means no effect; nearly all actives have a fitted effect of over 15% in size
Procedure, shortened: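 Concentration–response screening used 1,200 1A2-DRE cells per well, 24 hr compound exposure (37 C, 5% CO2), and One-Glo luminescence as the AhR-driven CYP1A2 reporter signal.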

[13] = qHTS assay for small molecule antagonists of the retinoid-related orphan receptor gamma (ROR-gamma) signaling pathway - cell viability counter screen (AID 720652; active = well fitted curve in the direction sought with a large enough effect in the repeat runs; an effect the other way counts as inactive or inconclusive;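 note: compound exposure lasted 16 hr before ATP read; % is set by controls: 0 for no effect and ±100 for the full control effect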); conditions: RORgamma reporter cell line viability counter screen; series mostly up to 92.2 µM
Procedure, shortened: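 Counter screen in CHO cells carrying TET-inducible ROR-gamma and an ROR response element-luciferase reporter; cells plated 5 hr, compound pinned, doxycycline added, then 16 hr at 37 C. Viability read as intracellular ATP by CellTiter-Glo luminescence.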

[14] = biological target: Nuclear receptor subfamily 1 group I member 2 (Rattus norvegicus) (UniProt Q9R1A7); experiment: qHTS assay for small molecule activators of the rat pregnane X receptor (rPXR) signaling pathway (AID 651751; call rule not given here; note: 0% is about no effect); conditions: rPXR reporter cells, luciferase (One-Glo), 24 h
[15] = qHTS assay for small molecule activators of the human pregnane X receptor (PXR) signaling pathway (AID 720659; call rule not given here; note: 0% is about no effect); conditions: DPX-2 HepG2 CYP3A4-luciferase, 24 h; series mostly up to 92.3 µM
[16] = biological target: Estrogen receptor (Homo sapiens) (UniProt P03372); experiment: qHTS assay for small molecule antagonists of estrogen receptor alpha signaling (AID 588513; active = well fitted curve in the direction sought with a large enough effect in the signal ratio, with a control signal flat, not every such curve was filed as active; the % refers to the signal ratio; note: % is set by controls: 0 for no effect and ±100 for the full control effect); conditions: ER-alpha-UAS-bla HEK293, beta-lactamase ratio, antagonist mode; series mostly up to 76.9 µM
Procedure, shortened: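 Antagonist-mode qHTS in ER-alpha-UAS-bla HEK 293 cells: compound titration, 0.5nM estradiol for 18 h, CCF4 fluorescence, Hill-derived IC50.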

[17] = biological target: Estrogen receptor (Homo sapiens) (UniProt P03372); experiment: qHTS assay for small molecule agonists of estrogen receptor alpha signaling (AID 588514; calls by dose curve;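 note: 0% = vehicle only and 100% = reference agonist; nearly all actives have a fitted effect of over 70% in size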); conditions: ER-alpha-UAS-bla HEK293, beta-lactamase ratio, 18 h; series mostly up to 76.8 µM
Procedure, shortened: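 ER-alpha-UAS-bla GripTite HEK 293 cells in medium with 2% charcoal/dextran-treated FBS were treated with compound titrations at 37 C for 18 hrs; beta-lactamase reporter read by CCF4 fluorescence after 2 hrs at RT.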

[18] = qHTS assay for small molecule activators of the p53 signaling pathway (AID 651743; active = well fitted activation curve with a large enough effect in the signal ratio, not every such curve was filed as active; the % refers to the signal ratio; note: % of control where 0% means no effect); conditions: HCT-116 p53RE-bla, beta-lactamase FRET ratio, 16 h; activation: stronger effect = higher value
Procedure, shortened: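 Screen for p53 pathway agonists uses stably transfected p53RE-bla HCT-116 cells, 4,000 per well, treated 16 h at 37 C with compounds in DMSO.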

[19] = biological target: Nuclear receptor ROR-gamma (Homo sapiens) (UniProt P51449); experiment: qHTS assay for small molecule antagonists of the retinoid-related orphan receptor gamma (ROR-gamma) signaling pathway (AID 651802); conditions: ROR-gamma antagonist cell reporter assay; series mostly up to 92.2 µM; note: % is set by controls: 0 for no effect and ±100 for the full control effect; nearly all actives have a fitted effect of over 60% in size
Procedure, shortened: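 CHO cells carrying TET-inducible ROR-gamma and an ROR response element–luciferase reporter were exposed to compound, then induced with doxycycline. After 16hr at 37C, luminescence was read; lower signal indicates antagonism.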

[20] = biological target: Glucocorticoid receptor (Homo sapiens) (UniProt P04150); experiment: qHTS assay for small molecule agonists of glucocorticoid receptor signaling (AID 588532; active = well fitted curve in the direction sought with a large enough effect in the signal ratio, with a control signal flat; the % refers to the signal ratio;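 note: 100% = dexamethasone at 0.1 µM and 0% = DMSO only wells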); conditions: HeLa MMTV-bla, beta-lactamase ratio, agonist, 18 h; stronger effect = higher value; percent of dexamethasone control, DMSO zero
Procedure, shortened: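 Quantitative HTS using CellSensor MMTV-bla HeLa cells in charcoal/dextran-treated serum; compounds tested up to 92 uM. After 18 h at 37 C, CCF4 dye reported reporter induction.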

Cytochrome P450 3A4 (Homo sapiens), sequence (P08684 whole entry, looked up): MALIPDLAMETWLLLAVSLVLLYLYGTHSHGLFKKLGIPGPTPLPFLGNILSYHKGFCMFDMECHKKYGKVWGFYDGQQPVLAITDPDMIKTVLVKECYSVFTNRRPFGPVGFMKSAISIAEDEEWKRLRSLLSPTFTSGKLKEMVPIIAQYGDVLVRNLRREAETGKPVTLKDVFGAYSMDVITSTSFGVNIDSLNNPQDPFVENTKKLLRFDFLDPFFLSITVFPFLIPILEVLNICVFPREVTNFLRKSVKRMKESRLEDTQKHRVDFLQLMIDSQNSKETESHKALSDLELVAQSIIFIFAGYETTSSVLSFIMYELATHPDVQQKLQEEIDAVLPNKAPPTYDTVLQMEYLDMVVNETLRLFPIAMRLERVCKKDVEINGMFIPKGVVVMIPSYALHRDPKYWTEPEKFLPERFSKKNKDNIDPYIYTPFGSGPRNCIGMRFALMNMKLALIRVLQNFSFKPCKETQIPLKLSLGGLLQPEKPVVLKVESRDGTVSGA
Nuclear receptor subfamily 1 group I member 2 (Rattus norvegicus), sequence (Q9R1A7 whole entry, looked up): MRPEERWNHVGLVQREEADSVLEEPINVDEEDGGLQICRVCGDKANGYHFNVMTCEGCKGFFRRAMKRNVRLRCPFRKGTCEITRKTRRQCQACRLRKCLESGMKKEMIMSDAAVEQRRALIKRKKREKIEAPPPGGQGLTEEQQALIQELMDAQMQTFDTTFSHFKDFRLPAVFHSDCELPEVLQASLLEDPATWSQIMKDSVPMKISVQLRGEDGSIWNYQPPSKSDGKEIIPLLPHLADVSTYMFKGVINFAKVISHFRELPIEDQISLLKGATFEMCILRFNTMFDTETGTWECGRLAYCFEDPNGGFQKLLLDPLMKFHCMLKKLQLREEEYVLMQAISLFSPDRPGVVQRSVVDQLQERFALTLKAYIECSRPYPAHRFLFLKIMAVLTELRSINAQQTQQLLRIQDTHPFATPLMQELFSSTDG
Vitamin D3 receptor (Homo sapiens), sequence (P11473 whole entry, looked up): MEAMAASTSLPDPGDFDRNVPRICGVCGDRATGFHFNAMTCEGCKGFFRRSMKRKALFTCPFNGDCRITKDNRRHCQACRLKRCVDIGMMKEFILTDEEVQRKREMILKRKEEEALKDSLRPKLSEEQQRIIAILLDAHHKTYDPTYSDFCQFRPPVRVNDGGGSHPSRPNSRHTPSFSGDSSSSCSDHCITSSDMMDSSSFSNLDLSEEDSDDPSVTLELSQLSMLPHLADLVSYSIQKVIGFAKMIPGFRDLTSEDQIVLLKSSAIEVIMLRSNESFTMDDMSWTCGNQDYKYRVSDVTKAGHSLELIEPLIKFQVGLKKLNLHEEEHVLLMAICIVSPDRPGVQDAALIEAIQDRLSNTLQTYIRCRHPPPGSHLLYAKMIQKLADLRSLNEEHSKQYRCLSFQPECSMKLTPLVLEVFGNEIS
Nuclear receptor ROR-gamma (Homo sapiens), sequence (P51449 whole entry, looked up): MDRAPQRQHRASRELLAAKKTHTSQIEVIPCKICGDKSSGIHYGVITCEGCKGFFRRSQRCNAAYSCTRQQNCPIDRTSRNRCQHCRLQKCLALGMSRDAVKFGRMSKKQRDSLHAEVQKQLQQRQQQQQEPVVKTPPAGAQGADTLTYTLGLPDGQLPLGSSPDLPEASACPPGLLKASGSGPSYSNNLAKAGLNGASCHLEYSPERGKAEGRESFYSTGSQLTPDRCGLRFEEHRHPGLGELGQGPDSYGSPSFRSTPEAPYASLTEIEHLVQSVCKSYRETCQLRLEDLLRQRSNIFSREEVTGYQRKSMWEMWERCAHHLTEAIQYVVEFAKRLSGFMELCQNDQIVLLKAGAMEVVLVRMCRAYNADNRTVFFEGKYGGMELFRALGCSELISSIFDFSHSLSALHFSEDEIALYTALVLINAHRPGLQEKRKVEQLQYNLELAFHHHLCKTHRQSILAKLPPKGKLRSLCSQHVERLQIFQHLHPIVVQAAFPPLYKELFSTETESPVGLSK
Peroxisome proliferator-activated receptor gamma (Homo sapiens), sequence (P37231 whole entry, looked up): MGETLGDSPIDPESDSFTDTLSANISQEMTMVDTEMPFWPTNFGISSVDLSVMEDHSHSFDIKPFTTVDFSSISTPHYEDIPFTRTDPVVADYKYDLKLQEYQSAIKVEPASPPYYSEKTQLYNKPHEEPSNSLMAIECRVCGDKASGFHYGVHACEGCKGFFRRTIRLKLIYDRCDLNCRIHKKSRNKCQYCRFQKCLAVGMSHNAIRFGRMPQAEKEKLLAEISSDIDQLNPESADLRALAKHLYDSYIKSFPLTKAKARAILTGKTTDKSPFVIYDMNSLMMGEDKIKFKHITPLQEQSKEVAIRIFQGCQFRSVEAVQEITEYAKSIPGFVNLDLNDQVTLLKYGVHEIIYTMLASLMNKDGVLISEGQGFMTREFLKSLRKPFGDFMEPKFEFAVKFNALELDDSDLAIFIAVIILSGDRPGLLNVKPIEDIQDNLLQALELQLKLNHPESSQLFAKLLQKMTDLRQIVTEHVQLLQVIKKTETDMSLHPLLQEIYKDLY
Glucocorticoid receptor (Homo sapiens), sequence (P04150 whole entry, looked up): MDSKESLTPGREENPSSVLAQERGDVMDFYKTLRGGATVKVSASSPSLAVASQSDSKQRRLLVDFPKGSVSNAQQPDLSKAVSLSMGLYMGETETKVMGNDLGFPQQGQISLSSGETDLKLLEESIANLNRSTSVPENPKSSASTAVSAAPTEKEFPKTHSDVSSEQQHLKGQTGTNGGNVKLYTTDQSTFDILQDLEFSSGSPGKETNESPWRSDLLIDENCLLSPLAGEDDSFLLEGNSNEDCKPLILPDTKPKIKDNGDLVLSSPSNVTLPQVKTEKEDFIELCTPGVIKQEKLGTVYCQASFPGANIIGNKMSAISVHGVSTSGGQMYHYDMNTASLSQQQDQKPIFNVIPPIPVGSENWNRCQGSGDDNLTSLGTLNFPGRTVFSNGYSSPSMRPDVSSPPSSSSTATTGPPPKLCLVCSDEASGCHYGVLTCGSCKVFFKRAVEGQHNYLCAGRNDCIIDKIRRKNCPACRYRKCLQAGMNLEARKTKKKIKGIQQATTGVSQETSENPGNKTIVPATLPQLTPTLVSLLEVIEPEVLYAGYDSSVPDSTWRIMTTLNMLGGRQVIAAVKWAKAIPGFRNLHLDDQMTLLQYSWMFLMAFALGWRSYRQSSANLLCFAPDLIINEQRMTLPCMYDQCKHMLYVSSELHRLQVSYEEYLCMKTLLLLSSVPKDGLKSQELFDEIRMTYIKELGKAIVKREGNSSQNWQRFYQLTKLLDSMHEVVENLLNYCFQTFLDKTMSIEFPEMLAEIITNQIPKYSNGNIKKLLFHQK
Thyroid hormone receptor beta (Homo sapiens), sequence (P10828 whole entry, looked up): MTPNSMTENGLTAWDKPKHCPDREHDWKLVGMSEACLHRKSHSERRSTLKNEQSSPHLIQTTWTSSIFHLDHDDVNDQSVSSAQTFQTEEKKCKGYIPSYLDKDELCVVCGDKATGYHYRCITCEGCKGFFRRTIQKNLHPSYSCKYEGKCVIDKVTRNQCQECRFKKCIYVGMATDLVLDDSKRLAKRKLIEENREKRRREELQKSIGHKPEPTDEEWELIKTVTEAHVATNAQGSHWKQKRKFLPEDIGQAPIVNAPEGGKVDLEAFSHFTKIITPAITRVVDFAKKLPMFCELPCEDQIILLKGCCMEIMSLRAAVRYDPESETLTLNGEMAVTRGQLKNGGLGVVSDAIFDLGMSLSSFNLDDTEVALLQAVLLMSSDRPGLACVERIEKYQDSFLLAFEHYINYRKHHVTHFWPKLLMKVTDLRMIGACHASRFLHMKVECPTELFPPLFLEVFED
Estrogen receptor (Homo sapiens), sequence (P03372 whole entry, looked up): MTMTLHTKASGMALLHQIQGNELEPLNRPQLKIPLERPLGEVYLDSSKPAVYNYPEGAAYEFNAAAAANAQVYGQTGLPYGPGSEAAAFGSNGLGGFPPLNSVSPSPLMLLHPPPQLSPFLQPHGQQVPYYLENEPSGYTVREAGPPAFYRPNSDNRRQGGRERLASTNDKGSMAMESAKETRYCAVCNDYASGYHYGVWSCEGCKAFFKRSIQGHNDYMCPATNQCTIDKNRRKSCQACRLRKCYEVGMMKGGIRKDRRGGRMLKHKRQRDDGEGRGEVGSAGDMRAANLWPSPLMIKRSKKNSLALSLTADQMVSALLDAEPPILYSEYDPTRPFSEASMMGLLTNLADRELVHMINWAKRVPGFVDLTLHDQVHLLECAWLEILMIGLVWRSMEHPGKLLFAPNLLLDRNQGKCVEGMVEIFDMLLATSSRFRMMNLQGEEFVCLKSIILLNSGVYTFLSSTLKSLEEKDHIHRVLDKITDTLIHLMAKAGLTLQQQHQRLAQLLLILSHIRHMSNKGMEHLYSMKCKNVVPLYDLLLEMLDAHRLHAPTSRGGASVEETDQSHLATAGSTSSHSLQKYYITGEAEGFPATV
Tumor necrosis factor (Homo sapiens), sequence (P01375 whole entry, looked up): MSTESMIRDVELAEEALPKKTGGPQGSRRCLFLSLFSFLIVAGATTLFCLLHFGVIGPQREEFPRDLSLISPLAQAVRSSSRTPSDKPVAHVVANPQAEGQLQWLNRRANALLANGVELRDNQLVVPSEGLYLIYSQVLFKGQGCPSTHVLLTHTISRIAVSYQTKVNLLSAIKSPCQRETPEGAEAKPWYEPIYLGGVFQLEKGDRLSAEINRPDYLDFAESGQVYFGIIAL

O=NO
-10.7% and -17.9%: max response [7]
inactive: Potency [1] | Potency [2] | Potency [3] | outcome [4] | outcome [5] | outcome [6] | activity change % (negative = inhibition) [8] -1.68% and 1.18% | Potency [9] | Potency [10] | outcome [11] | activation [12] -0.432% and -1.54% | Potency [13] | max response [14] 3.2% and 1.29% | outcome [15]

CN(C)C=O
inactive: Potency [1] | Potency [3] | Potency [16] | Potency [17] | outcome [4] | activity change % (negative = inhibition) [8] -4.62% and -13.9% and 12% | activation [18] -4.49% and -0.185% and 0.579% | outcome [11] | activation [12] 0.683% and 0.177% and 0.0089% | Potency [19] | Potency [13] | max response [14] 4.41% and 5.29% and 1.77% | outcome [15]

Cc1ccccc1C
inactive: Potency [1] | Potency [2] | Potency [3] | Potency [16] | Potency [17] | activation [20] -7.63% and -0.245% | outcome [4] | outcome [5] | outcome [6] | activity change % (negative = inhibition) [8] 8.96% and 15% | activation [18] -3.02% and -3.15% | Potency [9] | Potency [10] | outcome [11] | activation [12] 1.3% and -0.327% | Potency [19] | Potency [13] | max response [14] -1.06% and 4.02% | outcome [15]
-0.877% and 16.9%: max response [7]

COc1cccc(-c2nc(N(C)C)c3ccccc3n2)c1
active: Potency [1] 5.01 µM

Cc1cccc([N+](=O)[O-])c1C
inactive: Potency [1] | Potency [2] | Potency [3] | Potency [16] | Potency [17] | outcome [4] | outcome [5] | outcome [6] | activity change % (negative = inhibition) [8] -0.0299% and -1.89% | activation [18] -0.524% and 0.427% | Potency [9] | Potency [10] | outcome [11] | activation [12] 0.368% and -0.256% | Potency [13] | max response [14] 1.82% and -0.351% | outcome [15]
-8% and -5.71%: max response [7]

c1ccc2c(c1)[nH]c1ccccc12
2.28% and -6.27%: max response [7]
inactive: Potency [1] | Potency [2] | Potency [3] | Potency [16] | Potency [17] | activation [20] -0.462% and 14.4% | outcome [4] | activity change % (negative = inhibition) [8] 1.02% and -10.3% | activation [18] 0.0697% and -3.97% | Potency [10] | outcome [11] | activation [12] 0.0505% and 2.39% | Potency [13] | max response [14] -0.192% and 1.32% | outcome [15]

OCCNCCO
inactive: Potency [1] | Potency [2] | Potency [3] | Potency [16] | Potency [17] | activation [20] -6.89% and -4.55% | outcome [5] | outcome [6] | Potency [9] | Potency [10] | outcome [11] | activation [12] 1.33% and -0.956% | Potency [13] | outcome [15]
-28.3% and -18.3%: max response [7]
